# According to PubChem BioAssay (EPA / NIEHS):
# Calls of active or inactive are those of the source. The calls were made as follows: active = hit-call score of the fitted dose curve at least 0.9, where 1 is the maximum; inactive = score below 0.9.
# Experiment: CCTE_Harrill_HTTr_Apoptosis_MCF7: CCTE's 6-hour Apoptosis Assessment for the High-Throughput Transcriptomics (HTTr) Platform, in MCF-7 cells cultured in DMEM + 10% fetal bovine serum, Harrill Lab (AID 2284011)
# Description: This is a cell-based assay that evaluates apoptosis using high content imaging to evaluate activation of caspase-3/7 using the CellEvent Caspase 3/7 Green detection reagent in 384-well format.One of seven assay components measured from the CCTE_Harrill_HTTr_Apoptosis assay. This was part of a full screening experiment. This is a cell-based assay that evaluates apoptosis in MCF-7 cells cultured in DMEM + 10% fetal bovine serum. High content imaging is used to evaluate activation of caspase-3/7 using the CellEvent Caspase 3/7 Green detection reagent. Measurements are taken at 6 hours after chemical dosing in 384-well format.The assay component endpoint CCTE_Harrill_HTTr_Apoptosis_MCF7 was analyzed with bidirectional fitting relation to DMSO as the negative control and baseline of activity. Using a type of viability reporter, gain-of-signal activity can be used to evaluate activation of caspase-3/7 using the CellEvent Caspase 3/7 Green detection reagent to understand changes in apoptosis. To generalize the intended target to other relatable targets, this assay endpoint is annotated to cell cycle, where the subfamily is apoptosis.
# Chemicals were tested in MCF7 cells in an eight point dilution series with a six hour exposure duration.
row,SMILES,outcome
1,CCOP(=S)(OCC)Oc1nc(Cl)n(C(C)C)n1,inactive
2,COCC(=O)N(c1c(C)cccc1C)C(C)C(=O)OC (stereo not given),inactive
3,C=CCOC(=O)C(C)(C)OC(=O)c1cc(-n2c(=O)cc(C(F)(F)F)n(C)c2=O)ccc1Cl,inactive
4,CS(=O)(=O)c1cc(C(F)(F)F)ccc1C(=O)c1cnoc1C1CC1,inactive
5,CCOc1nc(C(Cl)(Cl)Cl)ns1,inactive
6,CSC(=O)c1c(C(F)F)nc(C(F)(F)F)c(C(=O)SC)c1CC(C)C,inactive
7,N#Cc1c[nH]cc1-c1cccc2c1OC(F)(F)O2,inactive
8,CC1(C)C(C(=O)OC(C#N)c2cccc(Oc3ccccc3)c2)C1(C)C (stereo not given),inactive
9,Cc1cc(C)nc(Nc2ccccc2)n1,inactive
10,Cn1c(-c2ccccc2)cc(-c2ccccc2)[n+]1C,inactive
11,CC(C)Nc1nc(Cl)nc(NC(C)C)n1,inactive
12,CC(C)=CC1C(C(=O)OCc2coc(Cc3ccccc3)c2)C1(C)C (stereo not given),inactive
13,COc1cc(OC)nc(NC(=O)NS(=O)(=O)c2ncccc2OCC(F)(F)F)n1,inactive
14,CS(=O)(=O)c1ccc(C(=O)C2C(=O)CCCC2=O)c([N+](=O)[O-])c1,inactive
15,CC1(C)C(C=C(Cl)Cl)C1C(=O)OC(C#N)c1cccc(Oc2ccccc2)c1 (stereo not given),inactive
16,COP(=S)(OC)SCn1nnc2ccccc2c1=O,inactive
17,CC(C)Oc1cccc(NC(=O)c2ccccc2C(F)(F)F)c1,inactive
18,CC1(C)CON(Cc2ccccc2Cl)C1=O,inactive
19,COc1ccc(-c2ccccc2)cc1NNC(=O)OC(C)C,inactive
20,CNC(=O)Oc1cccc2ccccc12,inactive

row,SMILES,outcome
1,CCOc1nc(F)cc2nc(S(=O)(=O)Nc3c(Cl)cccc3Cl)nn12,inactive
2,O=c1n(Cl)c(=O)n(Cl)c(=O)n1Cl,inactive
3,Clc1nc(Cl)nc(Nc2ccccc2Cl)n1,inactive
4,O=C(Nc1ccccc1-c1ccc(Cl)cc1)c1cccnc1Cl,inactive
5,Cc1cnc(C2=NC(C)(C(C)C)C(=O)N2)c(C(=O)O)c1 (stereo not given),inactive
6,OC(c1ccc(Cl)cc1)(c1ccc(Cl)cc1)C(Cl)(Cl)Cl,inactive
7,CN/C(=N\[N+](=O)[O-])NCc1cnc(Cl)s1,inactive
8,CCCCC(O)(Cn1cncn1)c1ccc(Cl)cc1Cl (stereo not given),inactive
9,CNC(=O)N(C)c1nnc(C(C)(C)C)s1,inactive
10,CC(C)N1C(=O)N(c2ccccc2)CSC1=NC(C)(C)C,inactive
11,COP(=S)(OC)Oc1ccc([N+](=O)[O-])c(C)c1,inactive
12,COC(=O)NS(=O)(=O)c1ccc(N)cc1,inactive
13,COC(=O)c1c(C(F)F)nc(C(F)(F)F)c(C2=NCCS2)c1CC(C)C,inactive
14,C=C(C)CN(CC)c1c([N+](=O)[O-])cc(C(F)(F)F)cc1[N+](=O)[O-],inactive
15,Clc1cccc(C(Cl)(Cl)Cl)n1,inactive
16,Nc1c(Cl)c(F)nc(OCC(=O)O)c1Cl,inactive
17,N#CN=C1SCCN1Cc1ccc(Cl)nc1,inactive
18,N#Cc1c(Cl)cccc1Cl,inactive
19,O=C(O)c1c(Cl)ccc2cc(Cl)cnc12,inactive
20,COCC(C)N(C(=O)CCl)c1c(C)csc1C (stereo not given),inactive
